Compounds with a hit are over-represented: about 10% of the library has one in this group of screens.
JMJD2A Tudor inh – JMJD2A Tudor domain (human) inhibition | AlphaScreen JMJD2A-Tudor / H3K4me3 peptide binding | Potency, µM (titrated, usually from 114 µM), actives largely listed as inhibitors | actives 4.4% (n = 390,000) | AID 504339; also: nearly all actives have a fitted effect of over 50% in size
HP1b binding inh – HP1-beta chromodomain-methylated histone interaction inhibition | P83916 | AlphaScreen HP1-beta / biotin-H3K9me3 peptide binding | Potency, µM (top dose mostly 114 µM), actives largely listed as inhibitors | actives 0.56% (n = 390,000); also: nearly all actives have a fitted effect of over 70% in size
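HP1-beta protein (50 nM final) preincubated 30 min at room temperature with biotinylated H3(1-18)K9me3 peptide (50 nM) in PBS pH 7.4, 0.01% Tween-20, then compound added for 30 min. AlphaScreen streptavidin donor/nickel chelate acceptor beads (10 ug/mL final), 30 min dark, luminescence read.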
Six1-Eya2 blk – inhibitors of human Six1/Eya2 interaction; Q15475+O00167; AlphaScreen GST-Six1/His-Eya2 binding, biochemical; active compounds read low; activity change, % (concentration not given with the values); actives 0.56% (n = 360,000); AID 651725; in the data active = activity change below about -65%; inconclusive = mostly about -30% to -63%
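Six1/Eya2 binding was read as AlphaScreen signal after compounds were pinned into GST-Six1 plus His-tagged Eya2 (5X stock 250/500 nM) in pH 8.0 Tris/NaCl/TCEP buffer, beads added, then incubated 1 h, 37 C, dark.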
G9a inh – G9a (human) methyltransferase inhibition; Q96KQ7; G9a H3K9 monomethylation, AlphaScreen, 2 h; Potency, µM (series often up to 102 µM), hits mostly inhibitors; actives 8.8% (n = 350,000); AID 504332; also: nearly all actives have a fitted effect of over 75% in size
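Quantitative HTS format: methyltransferase activity on a biotin-tagged H3K9 peptide is measured by AlphaScreen, using a rabbit anti-monomethyl-H3K9 antibody with streptavidin donor and anti-IgG acceptor beads. Final levels are 20 nM enzyme, 500 nM peptide, 20 uM SAM; 2 h RT.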
CtBP-E1A inh – inhibitors of CtBP/E1A interaction; activity change, % (concentration not given with the values); AID 651724; actives 0.49% (n = 340,000); AlphaScreen GST-E1A/His-CtBP binding, 1536-well; active compounds read low; in the data active = activity change below about -65%; inconclusive = mostly about -30% to -63%
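AlphaScreen with 125 nM GST-E1A and 125 nM His-CtBP (5X stocks) in Tris pH 8.0, 300 mM NaCl, BSA, Tween 20, TCEP. Compounds preincubated 2 h at 37 deg C, then glutathione donor/nickel acceptor beads added for 1 h at 37 deg C in dark.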
BAZ2B block – inhibitors of human BAZ2B bromodomain | Q9UIF8 | AlphaScreen BAZ2B-H3K14Ac peptide displacement | Potency, µM (highest dose often 114 µM), most hits filed as inhibitors | actives 4.4% (n = 360,000); also: nearly all actives have a fitted effect of over 60% in size
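Multi-concentration screen (max 110 uM) measuring displacement of acetylated histone H3 peptide from BAZ2B by AlphaScreen, using 50 nM protein, 50 nM peptide and 10 ug/mL streptavidin donor plus Ni-chelate acceptor beads.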
Hits are given with their value; – = inactive; ? = inconclusive; · = not tested or not shown; [ ] = dose if it differs, or a comment. Unless noted, calls follow the shape of the dose curve; as a rule, active = well fitted inhibition curve with a large enough effect; inconclusive = small, poorly fitted or top-dose-only effect; inactive = no such curve, though single readings can be large or run the other way.

SMILES	JMJD2A Tudor inh	HP1b binding inh	Six1-Eya2 blk	G9a inh	CtBP-E1A inh	BAZ2B block
CC(=O)NS(=O)(=O)c1ccc(Nc2ccc([N+](=O)[O-])c3nonc23)cc1	–	–	–	–	·	50µM
CCOC(=O)c1c(C)[nH]c(C)c1S(=O)(=O)NCC(=O)Nc1ccc(C)c(N(C)C)c1	–	–	·	–	·	–
CC(C)OCCCNC(=O)CCCn1c(SCC(N)=O)nc2c(sc3ccccc32)c1=O	–	–	·	–	·	–
CCOc1ccc(-n2cc(-c3ccccc3)c3c(N4CCN(c5ccccc5OC)CC4)ncnc32)cc1	?	–	·	–	·	?
Cc1cc(C2=CC(C)(c3cc(C)oc3C)Nc3nc(C(F)(F)F)nn32)c(C)o1 (centres undefined)	·	·	·	?	·	56µM
Cc1ccccc1-n1c(SCc2c(C)noc2C)nnc1-c1cccnc1	–	–	–	40µM	–	–
COc1cc(C(=O)Oc2c(Sc3ccccc3)c(C)nn2-c2ccccc2)cc(OC)c1OC	–	–	·	4µM	·	–
Cc1cccc(Nc2nnc(SCC(=O)Nc3ncc(C(F)(F)F)cc3Cl)s2)c1C	–	–	–	–	–	–
CCCOC(=O)C1=C(C)N(C)C(=O)NC1c1cc2c(cc1[N+](=O)[O-])OCO2 (centres undefined)	?	–	–	10µM	–	?
NNC(=O)C(C(=O)OCc1ccccc1)c1ccccc1 (centres undefined)	–	·	·	·	·	·
CCC(C)NCCOCCOc1cc(C)c(Cl)c(C)c1 (centres undefined)	4µM	?	–	?	–	79µM
CCCCOC1(c2ccccc2)NC(=S)NN=C1c1ccccc1 (centres undefined)	·	·	·	45µM	·	–
CC(C)CCNC(=O)CN1C(=O)COc2ccc(S(=O)(=O)N3CCOCC3)cc21	–	–	·	–	·	–
CCN(CC)C(=O)c1sc2nc(-c3cccs3)cc(-c3ccc(Cl)cc3)c2c1N	–	–	–	–	–	–
CCCOc1ccc(NC(=O)Cc2ccc(S(=O)(=O)N3CCOCC3)s2)cc1OCCC	?	–	–	79µM	–	–
C=CCN=Cc1c(C)[nH]n(-c2ccccc2)c1=O	–	–	–	–	–	–
Cc1ccc(NC(=O)CNCc2cccs2)c(Br)c1	–	–	–	?	–	–
Cc1ccccc1NC(=S)/C(=C(\[O-])c1cc(C)n(Cc2ccccc2Cl)c1C)[n+]1ccccc1	35.5µM	?	–	50.1µM	–	39.8µM
CCCCCC(=O)N/N=C/c1cc(Br)c(O)c(OC)c1	–	–	–	50µM	–	–
O=[N+]([O-])c1ccc2nc(SCc3cn4ccccc4n3)[nH]c2c1	–	–	–	10µM	–	–
CC(=O)c1ccc2noc(-c3cccc(C)c3)c2c1	–	–	–	17.8µM	–	–
COc1ccc2nc(NC(=O)CSc3nc4ccccc4o3)sc2c1	–	–	–	–[12.7 µM]	–	–
CC1=C(C(=O)O)N2C(=O)[C@@H](NC(=O)[C@H](N)c3ccc(O)cc3)[C@H]2SC1	–	–	–	·	–	·
Cc1ccc(OCC(=O)Nc2nc(-c3ccc(Br)cc3)ns2)cc1	–	–	·	–	·	–
COc1ccc(-c2c3c(=O)n(C)c(=O)n(C)c3c3c(-c4ccccc4)nc4ccccc4n23)cc1	–	–	·	–	·	–
SMILES	JMJD2A Tudor inh	HP1b binding inh	Six1-Eya2 blk	G9a inh	CtBP-E1A inh	BAZ2B block
c1ccc(CNc2ncnc3ccc(-c4ccc5c(c4)OCO5)cc23)cc1	·	·	·	–[0.501 µM]	·	·
CCOC(=O)c1c(-c2ccc(C)cc2)csc1NC(=O)c1cc(=O)c2cc(C)cc(C)c2o1	–	?	·	7.1µM	·	–
O=C(Nc1ccccc1)C(Cl)C(=O)c1ccccc1 (centres undefined)	–	–	–	–[0.501 µM]	·	–
COc1ccc(-n2nc(C(=O)N3CCN(c4cccc(C)c4C)CC3)c3c4ccccc4n(C)c3c2=O)cc1	–	–	·	–	·	·
C=CCc1cccc2cc(C(=O)N3CCN(C(=O)c4ccco4)CC3)c(=O)oc12	–	–	–	45µM	–	–
O=C(Cn1cc(COc2ccc(Br)cc2[N+](=O)[O-])nn1)c1ccc(O)cc1	50.1µM	–	–	·	–	·
CCC(=O)N(C1=C(NC(C)C)C(=O)c2ccccc2C1=O)C(C)C	–	–	–	45µM	–	–
Cc1ccc(NC(=O)CCn2nc(C)c(S(=O)(=O)N3CCCCC3)c2C)cc1Cl	–	–	·	–[12.7 µM]	·	–
Cc1cc(C)n(-c2nc(C(=O)O)cs2)n1	–	–	–	50µM	–	?
CSc1ccc(C2NC(=O)c3c(sc4c3CCN(C)C4)N2)cc1 (centres undefined)	?	–	–	40µM	–	–
COC(=O)[C@H](C)NC(=O)c1cc2c(cn1)[nH]c1ccccc12	40µM	?	–	1.4µM	–	?
CCCOC(=O)c1c(NC(=O)C(C)Sc2nc(-c3ccccc3)cc(C(F)(F)F)n2)sc(C(=O)N(C)C)c1C (centres undefined)	–	–	·	11.2µM	·	–
CCC(C)(C)n1nnnc1C(c1ccc(OC)c(OC)c1)N1CCN(c2ccc(F)cc2)CC1 (centres undefined)	?	–	–	22µM	–	–
O=C(CSc1ccc(Br)cc1)N1CCN(C(=O)c2ccco2)CC1	–	–	–	44.7µM	–	–
COc1ccc2ccc(O)c(CN3CCN(S(=O)(=O)c4cc([N+](=O)[O-])ccc4C)CC3)c2c1	–	–	–	1.26µM	–	–
Cc1onc(-c2ccccc2Cl)c1C(=O)O/N=C(\N)c1cccc([N+](=O)[O-])c1	·	·	–	·	–	·
Cc1nn(-c2ccccc2)c(C)c1/C=C/C(=O)OCC(=O)Nc1ncc(Cl)cc1Cl	?	–	–	?	–	–
COCCN1C(=O)C(O)=C(C(C)=O)C1c1ccc(OC)c(OC)c1 (centres undefined)	15.8µM	–	–	44.7µM	–	?
COc1ccc(C2/C=C\CN(C(=O)C3CCCC3)C(C)C(=O)N2Cc2ccc(F)cc2)cc1 (centres undefined)	–	–	·	·	·	·
Nc1c(C(=O)Nc2ccc(Br)cc2)sc2nc(-c3ccco3)ccc12	–	–	–	?	–	?
Cc1nc2c3ccccc3nc(NNC(=O)CCC(=O)N3CCN(c4cccc(Cl)c4)CC3)n2n1	–	–	·	–	·	–
COc1ccc(C(CCNCc2ccc(N(C)C)cc2)c2ccccc2OC)cc1 (centres undefined)	25µM	50µM	-74	14µM	-75	10µM
O=[N+]([O-])c1cc(S(=O)(=O)NC2=NCCCCC2)ccc1NCC1CCCCC1	44.7µM	–	–	44.7µM	–	·
COc1ccc(N2CCN(C(=O)c3cc4c(s3)-c3ccccc3OC4)CC2)cc1	–	–	–	–	–	–
O=C1CS/C(=N/N=C/c2ccco2)N1Cc1ccc(F)cc1	–	–	–	?	·	–
CCn1c(=O)cc(OCC(=O)N2CCCCCC2)c2ccccc21	–	–	–	–	–	–
